# An excerpt weighted towards active compounds, which were near 3.6% of everything screened.
# HTT-AS act: Primary qHTS for Identification of Small Molecule Activators of Huntingtin-Antisense Promoter Activity. HEK293 HTT-AS promoter firefly luciferase reporter, 24 h; response scale: percent change from vehicle, -100% = no light. Potency, µM (series often up to 57.5 µM), inactives show at the top dose activity change, positive = activation, usual class: activators. 0.24% of 48,000 active; note: potency is the fitted concentration of half-maximal effect; nearly all actives have a fitted effect of over 55% in size
#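 HEK293 Fluc reporter, 2,500 cells/well, 24 h pre-culture; cpds up to 57.5 uM final, 24 h 37 degrees C; Dual-Glo, 10 min RT; normalized vehicle = 0%, zero RLU = -100%.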
# S16 F2sN tox: Cell viability qHTS assay in S16 Pmp22-F2sN cells; S16 Pmp22-F2sN Schwann cells viability, CellTiter-Glo, 24 h; Potency, µM (top dose mostly 57.5 µM), for the others: top-dose activity change, negative = cytotoxicity, actives largely listed as cytotoxic; 0.48% of 43,000 active; AID 1508642, 2021; note: potency is the fitted concentration of half-maximal effect; % is set by controls: 0 for no effect and ±100 for the full control effect; nearly all actives have a fitted effect of over 65% in size
#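 Viability was measured by CellTiter-Glo luminescence (15 min, room temperature). This followed 24 h at 37 °C of compound exposure (23 nL pin transfer) in S16 Pmp22-F2sN Schwann cells, 500-1,000 per well.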
# HTT prom inh: Primary qHTS for Identification of Small Molecule Inhibitors of Huntingtin Promoter Activity; 0.93% of 48,000 active; HEK293 HTT promoter firefly luciferase reporter, 24 h; Potency, µM (series often up to 57.5 µM), inactives show top-dose activity change, negative = inhibition, usual class: inhibitors; AID 1508623, 2021; note: potency is the fitted concentration of half-maximal effect; nearly all actives have a fitted effect of over 50% in size
#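 HEK293 Fluc reporter, 2,500 cells/well, 24 h pre-culture; cpds up to 57.5 uM final, 24 h 37 degrees C; Dual-Glo, 10 min RT; normalized vehicle = 0%, zero RLU = -100%.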
# PMP22 txn: Cell-based coincidence reporter assay to measure PMP22 gene transcription in S16 Pmp22-F2sN cells - Primary screen; S16 Pmp22-F2sN Schwann cells (luciferase reporters placed in the Pmp22 gene), FLuc/NLuc coincidence luminescence, 24 h; Potency, µM (titrated, usually from 57.5 µM), for the others: at the top dose activity change, negative = inhibition, actives largely listed as inhibitors; 2% of 43,000 active; AID 1508649, 2021; active = clear falling dose curves in both reporters; inconclusive = both reporters move, but less clearly or upward; inactive = either reporter flat; the % is the NLuc reporter signal; note: potency is the fitted concentration of half-maximal effect; % is set by controls: 0 for no effect and ±100 for the full control effect
#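 Reporter cells (S16 Pmp22-F2sN, 500–1,000 per well) exposed to compounds for 24 h, 37C, 5% CO2; lysis with FLuc read after 10 min, then Stop&Glo and NLuc read after 10 min.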
# mTORC1 inh: Acumen qHTS Assay for Inhibitors of the mTORC1 Signaling Pathway in MEF (Tsc2-/-, p53-/-) Cells: Sytravon; Tsc2-/- p53-/- MEF, phospho-rpS6 immunofluorescence/PI, 24 h; Potency, µM (doses to about 38.3 µM), for inactives: top-dose activity change, negative = inhibition, hits mostly inhibitors; 0.78% of 44,000 active;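 note: potency is the fitted concentration of half-maximal effect; plate controls were DMSO for no effect and rapamycin for full effect; nearly all actives have a fitted effect of over 50% in size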
#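 Read-out: phospho-S6 Alexa-488 intensity over PI intensity per well, scored as % active cells using thresholds from rapamycin (7.5 nM) and DMSO controls. Tsc2-/-, p53-/- MEFs exposed to compound for 24 h; PI cell count recorded as viability.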
# NLuc saturating: Biochemical NLuc saturation counterscreen for small molecule modulators of PMP22 gene expression - Nano-Glo assay | shares compounds with PMP22 txn | Secreted NLuc enzyme (filtered S16 cell medium), Nano-Glo luminescence | Potency, µM (titrated, usually from 57.5 µM), without a hit: top-dose activity change, negative = inhibition, most hits filed as inhibitors | 4% of 690 active | AID 1508638, 2021; note: potency is the fitted concentration of half-maximal effect; % is set by controls: 0 for no effect and ±100 for the full control effect
# NLuc Km counter: Biochemical coelenterazine-based NLuc counterscreen for small molecule modulators of PMP22 gene expression - Km assay; Potency, µM (doses to about 57.5 µM), inactives show at the highest dose activity change, negative = inhibition, usual class: inhibitors; shares compounds with PMP22 txn; AID 1508639, 2021; secreted NLuc enzyme, coelenterazine luminescence, Km conditions; 5% of 690 active; note: potency is the fitted concentration of half-maximal effect; % is set by controls: 0 for no effect and ±100 for the full control effect
# FLuc ctr PMP22: Biochemical FLuc counterscreen for small molecule modulators of PMP22 gene expression. shares compounds with PMP22 txn. purified P. pyralis FLuc, luminescence, 10 min. Potency, µM (top dose mostly 57.5 µM), for the others: top-dose activity, negative = inhibition, hits mostly inhibitors. 690 tested, under 10 active. AID 1508640, 2021; note: % of control where 0% means no effect
# Target sequence (P08659 whole entry, looked up): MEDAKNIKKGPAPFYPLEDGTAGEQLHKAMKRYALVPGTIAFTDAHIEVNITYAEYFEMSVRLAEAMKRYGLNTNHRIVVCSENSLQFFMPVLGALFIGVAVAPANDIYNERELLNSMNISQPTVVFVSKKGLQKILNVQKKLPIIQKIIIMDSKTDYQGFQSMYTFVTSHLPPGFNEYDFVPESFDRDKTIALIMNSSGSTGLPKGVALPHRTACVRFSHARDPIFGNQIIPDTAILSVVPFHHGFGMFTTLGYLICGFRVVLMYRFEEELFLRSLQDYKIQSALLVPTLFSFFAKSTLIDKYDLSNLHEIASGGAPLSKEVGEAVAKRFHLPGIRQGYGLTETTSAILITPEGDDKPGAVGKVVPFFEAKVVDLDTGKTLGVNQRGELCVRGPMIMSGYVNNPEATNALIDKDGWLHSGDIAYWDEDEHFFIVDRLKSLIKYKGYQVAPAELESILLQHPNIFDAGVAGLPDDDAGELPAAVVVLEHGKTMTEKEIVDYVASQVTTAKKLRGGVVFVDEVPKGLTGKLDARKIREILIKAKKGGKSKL
# S16 viab conf: Cell viability qHTS assay in S16 Pmp22-F2sN cells - Confirmatory screen | shares compounds with PMP22 txn | S16 Schwann cells viability, CellTiter-Glo ATP luminescence, 24 h | Potency, µM (titrated, usually from 57.5 µM), for inactives: at the top dose activity change, negative = viability loss, hits mostly cytotoxic | 7% of 690 active; note: potency is the fitted concentration of half-maximal effect; % is set by controls: 0 for no effect and ±100 for the full control effect
# PMP22 txn conf: Cell-based coincidence reporter assay to measure PMP22 gene transcription in S16 Pmp22-F2sN cells - Confirmatory screen; shares compounds with PMP22 txn; S16 Schwann cells Pmp22-F2sN, dual luciferase, 24 h; Potency, µM (highest dose often 57.5 µM), without a hit: at the top dose activity change, negative = inhibition, actives largely listed as inhibitors; 22% of 690 active; AID 1508646, 2021; active = clear falling dose curves in both reporters; inconclusive = both reporters move, but less clearly or upward; inactive = either reporter flat; the % is the FLuc reporter signal; note: potency is the fitted concentration of half-maximal effect
# PMP22 prot conf: Cell-based HiBiT reporter assay to measure PMP22 protein expression in S16 Pmp22-HiBiT cells - Confirmatory screen; 95 tested, under 10 active; Potency, µM (series often up to 27.9 µM), for the others: at the top dose activity change, negative = inhibition, hits mostly inhibitors; S16 Schwann cells Pmp22-HiBiT, luminescence, 48 h; shares compounds with PMP22 txn
# Target sequence (P25094 whole entry, looked up): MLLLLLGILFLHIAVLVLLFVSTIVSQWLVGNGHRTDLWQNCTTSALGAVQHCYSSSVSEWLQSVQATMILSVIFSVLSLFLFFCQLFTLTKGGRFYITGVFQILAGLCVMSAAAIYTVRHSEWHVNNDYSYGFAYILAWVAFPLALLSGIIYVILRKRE
# Active calls of the source: *; ? = inconclusive; nt = no result shown; [ ] = remark or other dose. Unless noted, calls come from the whole dose curve; as a rule, active = well fitted curve in the direction sought with a large enough effect; inconclusive = small, poorly fitted or top-dose-only effect, or another doubt; inactive = no such curve, though single readings can be large; an effect the other way counts as inactive or inconclusive.
SMILES,HTT-AS act,S16 F2sN tox,HTT prom inh,PMP22 txn,mTORC1 inh,NLuc saturating,NLuc Km counter,FLuc ctr PMP22,S16 viab conf,PMP22 txn conf,others
Cc1ccc(-c2csc(-c3cc4c([nH]c3=O)CC(c3ccccc3)CC4=O)n2)cc1 (stereo not drawn),-39%,-18%,?,6.3µM*,?,-16%,-5%,8%,?,-32%,
COC(=O)c1ccccc1NC(=O)c1nc(S(=O)(=O)Cc2cccc(C)c2)ncc1Cl,0%,?,4%,5.3µM*,-26%,-19%,3.9µM*,-16%,?,7.3µM*,PMP22 prot conf=-18%
COCCN1Cc2cccc(C(=O)Nc3ccc(Cl)cc3Cl)c2C1=O,-22%,-26%,-13%,19µM*,-9%,?,?,-8%,8%,-44%,
Cc1ccc(CNC(=O)Cn2c(=O)n(Cc3ccccc3)c(=O)c3sc4ccccc4c32)cc1,-15%,4%,-7%,13µM*,1%,-1%,7%,9%,-20%,19µM*,
Nc1c(I)cc(I)c(C(=O)N(CCC(=O)O)c2ccccc2)c1I,-24%,nt,-5%,nt,nt,nt,nt,nt,nt,nt,
O=C(Nc1ncc(SCCN2CCCC2)s1)[C@]1(c2ccc(S(=O)(=O)C3CC3)cc2)C[C@@H]1C1CCCCC1,-19%,nt,-12%,nt,nt,nt,nt,nt,nt,nt,
CCOc1ccc(CN2CCc3nc(N4CCN(c5ccccc5OC)CC4)ncc3C2)cc1OC,-57%,-8%,?,17µM*,0%,-2%,0%,-1%,-11%,-41%,
CN(C[C@@H]1COCCO1)S(=O)(=O)Nc1ccc2ccc3ncc(-c4cnn(C)c4)cc3c(=O)c2c1,-1%,nt,15%,nt,nt,nt,nt,nt,nt,nt,
CCc1ccc(-n2c(=O)c3sc4ccccc4c3n(CC(=O)NCc3ccccc3)c2=O)cc1,-7%,4%,2%,?,-4%,nt,nt,nt,nt,nt,
CCC(Sc1nc2ccccc2c2nc(-c3ccccc3)nn12)C(=O)Nc1cccc(OC)c1 (stereo not drawn),-6%,?,7%,13µM*,0%,-3%,-3%,-3%,-25%,15µM*,PMP22 prot conf=?
CC(C)OCCCNC(=O)CSc1c2c(nc3ccc(Cl)cc13)CCCC2,-85%,?,?,12µM*,-10%,-10%,5%,2%,?,19µM*,
Cc1[nH]c(C=C2C(=O)Nc3ccc(S(=O)(=O)Cc4c(Cl)cccc4Cl)cc32)c(C)c1C(=O)N1CCC[C@H]1CN1CCCC1,-4%,nt,-2%,nt,nt,nt,nt,nt,nt,nt,
CCc1ccc(-c2nc(CN3CCC(C(=O)NCCc4ccc(Cl)cc4)CC3)c(C)o2)cc1,-2%,16%,-3%,16µM*,-4%,-7%,2%,-13%,?,?,
COc1cccc2cc(-c3nc(C4CCC(C(=O)O)CC4)n4ncnc(N)c34)[nH]c12 (stereo not drawn),-23%,nt,?,nt,nt,nt,nt,nt,nt,nt,
COC(=O)C=CC(=O)OC,-31%,nt,?,nt,nt,nt,nt,nt,nt,nt,
O=C(NCCCN1CCN(c2ccccc2F)CC1)C1COc2ccccc2C1 (stereo not drawn),-11%,-3%,-13%,-22%,-1%,nt,nt,nt,nt,nt,
CCOC(=O)[C@@H](N)Cc1ccc(-c2cc(O[C@H](c3ccc(Cl)cc3-n3ccc(C)n3)C(F)(F)F)nc(N)n2)cc1,-19%,nt,-7%,nt,nt,nt,nt,nt,nt,nt,
CN(C1CCCCC1)S(=O)(=O)c1ccc2c(c1)c(=O)c(C(=O)NCc1ccc(Cl)cc1)cn2C,29%[11.5 µM],-1%,-11%,?,0%,-1%,7%,7%,-11%,-31%,
CCCCCOC(=O)Nc1nc(=O)n([C@@H]2O[C@H](C)[C@@H](O)C2O)cc1F (stereo partly drawn),10%,nt,-3%,nt,nt,nt,nt,nt,nt,nt,
COC(=O)c1cc(Cl)ccc1OC,-4%,nt,-2%,nt,nt,nt,nt,nt,nt,nt,
CCc1ccc(CNC(=O)CSc2c3c(nc4ccc(Cl)cc24)CCCC3)cc1,-9%,-1%,-18%,6.2µM*,0%,-8%,?,5%,4%,?,
CCC(C(=O)Nc1c(C)cc(C)cc1C)n1c(=O)c(-c2ccccc2NC(C)=O)nc2ccccc21 (stereo not drawn),-7%,-2%,-9%,-13%,0%,nt,nt,nt,nt,nt,
COc1ccc2c(c1)-c1nc(NC(=O)c3cc(Cl)ccc3OC)sc1CC2,-11%,-3%,-5%,17µM*,3%,-15%,-9%,2%,?,?,
CNC1CCC(N(Cc2cccc(-c3ccncc3)c2)C(=O)c2sc3ccccc3c2Cl)CC1 (stereo not drawn),-25%,nt,-17%,nt,nt,nt,nt,nt,nt,nt,
CC1=Nc2cc(C(=O)NCCc3ccccc3)ccc2Sc2c(C)ccc(C)c21,-40%,-3%,?,2.7µM*,-13%,-5%,4%,-11%,?,?,
O=S(=O)(c1ccc(-c2csc(=Nc3ccc(OC(F)(F)Cl)cc3)n2CCCO)cc1)N1CCCC1,-63%,?,?,15µM*,?,0%,-2%,-10%,22µM*,19µM*,

# Compound activity from PubChem.
